High-throughput results from PubChem.
Sampled rows, rich in hits. Any-hit rate of the full collection: about 7%.
S2 tox = cell viability loss in ATXN counter-screen; S2 cells (HEK-293 line with an ATXN2-luciferase reporter) viability, CellTiter-Fluor protease fluorescence, 24 h; Potency, µM (titrated, usually from 56.7 µM), most hits filed as cytotoxic; 400,000 compounds, 0.49% hits; AID 651635; note: potency is the fitted concentration of half-maximal effect; nearly all actives have a fitted effect of over 40% in size
IL-1B inflam inh = blocks inflammasome-driven IL-1 beta release; THP-1 LPS/ATP IL-1B secretion, AlphaLISA, 16 h; stronger effect = lower value; activity change, % at 57.5 µM; AID 743279; 360,000 compounds, 4.7% hits; in the data active = activity change below about -50%; inconclusive = mostly about -30% to -49%; note: % is set by controls: 0 for no effect and ±100 for the full control effect
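THP-1 cells pretreated 1 hr with compounds (up to 57.5 uM final), then stimulated with LPS (250 ng/mL final) plus ATP (1.25 mM final); secreted IL-1B measured by AlphaLISA after 16 hr, decreased signal indicating inhibition.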
Integrin act MD = activators of alpha7 integrin expression for muscular dystrophy | alpha7betagal myoblasts, beta-gal FDG fluorescence, 48 h | Potency, µM (titrated, usually from 38.3 µM), for the others: at the highest dose activation, most hits filed as activators | 350,000 compounds, 0.064% hits | AID 624291;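 note: potency is the fitted concentration of half-maximal effect; 100% = response of the positive control SU9516; nearly all actives have a fitted effect of over 60% in size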
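alpha7betagal+/- myoblasts (passage 13, 250/well) treated 48 h at 37C with compounds at 1:260 dilution of DMSO stock. Lysed, then beta-galactosidase activity read as FDG fluorescence (ex 480/em 540) after 30 min, with pre-read for autofluorescence.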
DRD3 antagonist = D3 dopamine receptor (human) antagonism | 360,000 compounds, 2.5% hits | D3R cells, DiscoveRx beta-arrestin luminescence, antagonist mode; stronger effect = lower value | max response, negative = inhibition, % | P35462; in the data active = max response below about -50%; inconclusive = no clear call, values can overlap the other calls; note: % is set by controls: 0 for no effect and ±100 for the full control effect
Target sequence (P35462 whole entry, looked up): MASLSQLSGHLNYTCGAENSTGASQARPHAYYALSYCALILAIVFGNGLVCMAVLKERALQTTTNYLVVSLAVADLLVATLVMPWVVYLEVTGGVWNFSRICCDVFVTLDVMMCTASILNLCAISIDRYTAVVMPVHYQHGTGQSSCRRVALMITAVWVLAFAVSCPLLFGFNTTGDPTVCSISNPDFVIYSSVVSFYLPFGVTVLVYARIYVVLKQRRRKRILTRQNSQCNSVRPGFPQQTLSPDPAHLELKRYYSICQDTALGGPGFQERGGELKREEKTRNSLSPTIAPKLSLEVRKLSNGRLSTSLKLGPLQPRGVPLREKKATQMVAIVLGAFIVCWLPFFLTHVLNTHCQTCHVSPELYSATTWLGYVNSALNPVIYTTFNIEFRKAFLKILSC
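Cells plated overnight at 1500 cells/well, then exposed to library compounds with dopamine controls for 90 minutes at 37 degrees C. DiscoveRx reagent added for 30–60 minutes at room temperature; luminescence read, quantitative HTS format.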
D3 ag = agonists of human D3 dopamine receptor | P35462 | D3R DiscoveRx beta-arrestin cells, luminescence, 90 min | max activation, % | 410,000 compounds, 0.58% hits; in the data active = max activation above about 30%; note: 0% is about no effect
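Cells at 1500/well, incubated overnight, then treated with pinned compounds (dopamine as control) for 90 min at 37 degrees C. DiscoveRx reagent added for 30 - 60 minutes at room temperature; luminescence read.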
ATXN2 expr inh = ATXN2 expression inhibition. 360,000 compounds, 0.72% hits. AID 1745845. HEK-293 ATXN2-luciferase reporter, luminescence, 24 h. Potency, µM (highest dose often 57 µM), inactives show at the top dose activity change, negative = inhibition, hits mostly inhibitors; note: potency is the fitted concentration of half-maximal effect; % is set by controls: 0 for no effect and ±100 for the full control effect; nearly all actives have a fitted effect of over 55% in size
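ATXN2-luciferase reporter cells (luciferase flanked by upstream and downstream ATXN2 gene portions) were treated 24 h at 37 °C with compounds at up to 57 uM. SteadyGlo luminescence gave expression; GF-AFC fluorescence gave viability.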
* = called active by the depositor; i = inactive; ? = inconclusive; . = no result given; ! = not active in a repeat; [ ] = dose if it differs, or a comment. Unless noted, calls come from the whole dose curve; as a rule, active = well fitted curve in the direction sought with a large enough effect; inconclusive = small, poorly fitted or top-dose-only effect, or another doubt; inactive = no such curve, though single readings can be large; an effect the other way counts as inactive or inconclusive.

SMILES	S2 tox	IL-1B inflam inh	Integrin act MD	DRD3 antagonist	D3 ag	ATXN2 expr inh
N/C(=N\O)c1ccc(N2CCN(c3ncccc3C(F)(F)F)CC2)nc1	i	22	-10%	40	31*	1%
Clc1ncnc2scc(-c3ccc(Br)cc3)c12	i	?	-48%	-54*	-12	?
O=C(/C=C/c1ccc(Cl)cc1)N(c1ccccn1)C1CCCCC1	i	-57*	5%	4	3	-16%
Cn1c(=O)n(-c2cccc(Cl)c2)c(=O)c2sc3ccccc3c21	i	.	.	.	1	2%
Cc1ccc(NC(=S)NNC(=O)c2nn(C)cc2Cl)cc1	i	-10	2%	-54*	-2	1%
Cc1ccc(OCC(=O)c2cc(C)n(-c3ccccc3)c2C)c([N+](=O)[O-])n1	i	-5	-32%	9	5	3.2µM*
C=CCNC(=O)c1ccc(Sc2ccccc2)c([N+](=O)[O-])c1	i	20	3%	-1	-5	1%
COc1cc(CN2CCCC(CO)(Cc3ccccc3F)C2)ccc1O (centres undefined)	i	-18	19%	?	-20	-1%
CCc1ccc(NC2=CC(=O)C(=O)c3ccccc32)cc1	?	-87*	-54%	0	-9	?
O=C(C1=C[C@H](C2CCCCC2)C[C@H](OCc2ccc(CO)cc2)O1)N1CCN(Cc2ccc3c(c2)OCO3)CC1	?	-70*	-16%	?	-31	?
C#Cc1ccc(CN2CCN(CCCc3ccccc3)C(CCO)C2)cc1 (centres undefined)	i	-55*	-19%	?	-18	-14%
COc1ccc(C(=O)/C=C2/C(=O)Nc3ccccc32)cc1	?	?	-52%	?	-11	?
COc1ccc2c(c1)sc(N)[n+]2Cc1cc(C)cc2cccnc12	?	-52*	-40%	13	-25	-20%
Fc1ccc(-c2cc3nc(-c4ccccc4)cc(N4CCN(CCN5CCOCC5)CC4)n3n2)cc1	?	-74*	-2%	-29	-23	?
CC1(CO)CCCC1NCCNC1CCCC1(C)CO (centres undefined)	i	10	.	0	6	18%
N#Cc1c2n(c(=S)n(-c3ccccc3[N+](=O)[O-])c1=O)CCCCC2	i	-2	27%	-4	-5	-9%
Cc1cc(Nc2cccc(F)c2)nc(NCc2ccccc2)n1	?	-102*	-44%	5	-5	?
COc1ccc(-c2nc3ccc(C)cn3c2Cc2ccc(C)cc2)cc1OC	.	-19	.	-16	-8	-14%
Cc1ccc2nc(SCC(=O)N3CCOCC3)[nH]c2c1	i	-11	18%	15	1	5%
c1coc(CNc2c3c(nc4ccccc24)CCC3)c1	i	-74*	-62%	-19	-8	-37%
O=C(NCc1ccccn1)C1CCCN(S(=O)(=O)c2cc(Cl)ccc2Cl)C1 (centres undefined)	i	-104*	-57%	-21	-19	10%
CC(NNC(=S)N1CCCCCC1)c1ccc2ccccc2n1 (centres undefined)	.	85	.	-6	-13	8.9µM*
CCN(CC1CCCN(CCc2cccc(F)c2)C1)C(=O)c1cc2ccccc2o1 (centres undefined)	?	-88*	-48%	?	-28	-30%
CC1=C(C(N)=O)C(c2cccc(F)c2)n2nc(SCc3ccccc3)nc2N1 (centres undefined)	i	.	.	.	-1	-4%
CCCCCC(=O)N/N=C/c1ccco1	i	-10	-23%	7	9	5%
SMILES	S2 tox	IL-1B inflam inh	Integrin act MD	DRD3 antagonist	D3 ag	ATXN2 expr inh
Cn1c(-c2sccc2OCc2ccccc2)n[nH]c1=S	i	-2	15%	-54*	-3	3%
COc1ccc(C(=O)C(CN2CCOCC2)c2ccccc2)cc1 (centres undefined)	18µM*	-99*	-51%	-22	-17	?
CC1CCc2[nH]c3ccc(C(=O)N(C)CC(=O)Nc4ccc(F)cc4)cc3c2C1 (centres undefined)	i	i	-1%	2	-6	-29%
Cc1ccc(C)c(N2CCN(C(=O)CCS(=O)(=O)c3ccc4c(c3)CCN4C(=O)C3CC3)CC2)c1	i	0	-24%	17	11	-19%
Cc1cccc(/C=N/c2sc3c(c2C(=O)OC(C)(C)C)CCN(C)C3)c1O	?	5	2%	-5	4	-15%
Cc1ccc(-n2c(-c3ccc(Br)cc3)c[n+]3c2CCc2ccc4cccnc4c2-3)cc1	14µM*	-105*	-64%	?	23	5µM*
CC(C)(C)Nc1nc2nonc2nc1NC(C)(C)C	i	-68*	-5%	-12	-2	-14%
CN1CCN(c2ncccc2S(=O)(=O)N2CCCCC2)CC1	i	6	3%	-67*	-15	3%
COc1ccc(CNC(=O)Nc2nc(C(N)Cc3ccc(Cl)cc3)cs2)cc1 (centres undefined)	i	?	.	11	6	?
O=C(CCc1ccccc1)Oc1ccccc1[N+](=O)[O-]	i	20	2%	-24	-8	1%
CCC(C)NC(=O)C1CCC(=O)N(c2cc(OC)c(OC)c(OC)c2)C1c1ccc(OC)cc1 (centres undefined)	i	26	12%	6	2	-2%
COCc1cc(C)nc(N2CCNCC2)c1C#N	i	1	-20%	-56*	-7	1%
COc1cccc2c1cc1c(=O)n(CC(=O)N3CCC(C)CC3)nc(C)n12	i	6	-16%	1	38*!	.
COc1nc(-c2cccc([N+](=O)[O-])c2)nc2ccccc12	i	23	-6%	11	21	-16%
Cc1ccc(NC(=O)CN2C(=O)NC3(CCCCC3C)C2=O)cc1S(=O)(=O)N1CCOCC1 (centres undefined)	i	-7	-4%	-14	-5	.
COc1ccc(OC)c(/C=N/NC(=O)CCc2n[nH]c(=O)[nH]c2=O)c1	i	24	-3%	-1	-2	5%
Cc1ccc(NCc2nnc(SCC(=O)N3CCc4ccccc43)n2C)cc1	?	13	0%	-15	7	-12%
Cc1ccc(NCc2nnc(SCC(=O)Nc3ncc(C)s3)n2CC2CCCO2)c(C)c1 (centres undefined)	i	-10	-14%	7	-3	6%
